The source made the active and inactive calls. The calls were made as follows: active = hit-call score of the fitted dose curve at least 0.9, where 1 is the maximum; inactive = score below 0.9.
Assays:
[1] = read-out: Vascular endothelial growth factor receptor 2 (Homo sapiens) (UniProt P35968); test: BSK_4H_VEGFRII: BioMAP Diversity Plus: 4H Assay for Vascular endothelial growth factor receptor 2 (VEGFR2) Biomarker Activity (AID 2283031); settings: primary human endothelial cells (HUVEC); actives raise or lower the signal;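 as to AC50: cell-surface VEGFR2 protein level quantified by ELISA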
How it was run: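 Primary human umbilical vein endothelial cells in the BioMAP 4H system were dosed with test chemical, and 24 h later VEGFRII was measured by ELISA. Activity was fitted bidirectionally against DMSO as negative control and baseline.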

[2] = read-out: Human Leukocyte Antigen - DR isotype (HLADR), HLA-DRA (gene 3122); test: BSK_BE3C_HLADR: BioMAP Diversity Plus: BE3C Assay for Human Leukocyte Antigen - DR isotype (HLADR) Biomarker Activity (AID 2283032); settings: primary human bronchial epithelial cells; actives raise or lower the signal
How it was run: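 Cell-surface HLA-DR ELISA readout at 24 h after dosing in the BE3C primary human lung bronchial epithelial system; gain or loss of signal against DMSO, with parallel sulforhodamine B staining of total protein for overt cytotoxicity.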

[3] = read-out: Vascular cell adhesion molecule 1 (VCAM1), VCAM1 (gene 7412); test: BSK_4H_VCAM1: BioMAP Diversity Plus: 4H Assay for Vascular cell adhesion molecule 1 (VCAM1) Biomarker Activity (AID 2283033); settings: primary human endothelial cells (HUVEC); actives raise or lower the signal
How it was run: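 VCAM-1 ELISA read 24 h after chemical dosing of HUVEC in the BioMAP 4H system, with gain or loss of signal fitted relative to DMSO. Parallel SRB staining (560 nm) checked overt cytotoxicity.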

[4] = read-out: Monokine induced gamma interferon (MIG), CXCL9 (gene 4283); test: BSK_BE3C_MIG: BioMAP Diversity Plus: BE3C Assay for Monokine induced gamma interferon (MIG) Biomarker Activity (AID 2283035); settings: primary human bronchial epithelial cells; actives raise or lower the signal
How it was run: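 hu bronchial epithelial 1° cells, 24 h cpd; MIG by ELISA; bidirectional fit, DMSO = baseline.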

[5] = read-out: Transforming growth factor beta 1 (TGFb1), TGFB1 (gene 7040); test: BSK_BE3C_TGFb1: BioMAP Diversity Plus: BE3C Assay for Transforming growth factor beta 1 (TGFb1) Biomarker Activity (AID 2283036); settings: primary human bronchial epithelial cells; actives raise or lower the signal
How it was run: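 ELISA readout of TGF-b1 from human lung bronchial epithelial primary cells, taken 24 h post-treatment. Gain or loss of signal fitted relative to DMSO baseline, with parallel SRB staining for overt cytotoxicity.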

[6] = read-out: Plasminogen activator inhibitor-1 (PAI1), SERPINE1 (gene 5054); test: BSK_BE3C_PAI1: BioMAP Diversity Plus: BE3C Assay for Plasminogen activator inhibitor-1 (PAI1) Biomarker Activity (AID 2283037); settings: primary human bronchial epithelial cells; actives raise or lower the signal
How it was run: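 PAI-1 was measured by ELISA in human primary bronchial epithelial cultures 24 h after chemical dosing, with cytotoxicity checked by SRB total-protein staining in parallel cultures. Activity was fitted in both directions relative to DMSO.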

[7] = read-out: urokinase plasminogen activator (uPA), PLAU (gene 5328); test: BSK_BE3C_uPA: BioMAP Diversity Plus: BE3C Assay for urokinase plasminogen activator (uPA) Biomarker Activity (AID 2283038); settings: primary human bronchial epithelial cells; actives raise or lower the signal
How it was run: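 Human primary bronchial epithelial cells were exposed to chemical for 24 h, then uPA levels were measured by ELISA. Responses were fitted bidirectionally against DMSO as negative control and baseline. Parallel SRB staining of total protein gauged overt cytotoxicity.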

[8] = read-out: Urokinase-type plasminogen activator receptor (uPAR), PLAUR (gene 5329); test: BSK_BE3C_uPAR: BioMAP Diversity Plus: BE3C Assay for Urokinase-type plasminogen activator receptor (uPAR) Biomarker Activity (AID 2283039); settings: primary human bronchial epithelial cells; actives raise or lower the signal
How it was run: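 uPAR levels were measured by ELISA after 24 h compound treatment of primary human bronchial epithelial cells, fitted in both directions relative to DMSO. Parallel SRB staining served as the cytotoxicity read-out.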

[9] = read-out: Interleukin-6 (IL6), IL6 (gene 3569); test: BSK_CASM3C_IL6: BioMAP Diversity Plus: CASM3C Assay for Interleukin-6 (IL6) Biomarker Activity for (AID 2283040); settings: primary human coronary artery smooth muscle cells; actives raise or lower the signal
[10] = read-out: Tissue plasminogen activator (tPA), PLAT (gene 5327); test: BSK_BE3C_tPA: BioMAP Diversity Plus: BE3C Assay for Tissue plasminogen activator (tPA) Biomarker Activity (AID 2283041); settings: primary human bronchial epithelial cells; actives raise or lower the signal
How it was run: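 tPA measured by ELISA 24 h after dosing human primary bronchial epithelial cells (BE3C system). Changes in either direction were fitted against DMSO. Parallel cultures were stained with SRB to flag overt cytotoxicity.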

[11] = read-out: Interleukin-8 (IL8), CXCL8 (gene 3576); test: BSK_CASM3C_IL8: BioMAP Diversity Plus: CASM3C Assay for Interleukin-8 (IL8) Biomarker Activity (AID 2283042); settings: primary human coronary artery smooth muscle cells; actives raise or lower the signal;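 also: IL-8 protein level quantified by ELISA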
[12] = read-out: Human Leukocyte Antigen - DR isotype (HLADR), HLA-DRA (gene 3122); test: BSK_CASM3C_HLADR: BioMAP Diversity Plus: CASM3C Assay for Human Leukocyte Antigen - DR isotype (HLADR) Biomarker Activity (AID 2283043); settings: primary human coronary artery smooth muscle cells; actives raise or lower the signal;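 also: cell-surface HLA-DR protein level quantified by ELISA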
[13] = read-out: Macrophage colony-stimulating factor (MCSF), CSF1 (gene 1435); test: BSK_CASM3C_MCSF: BioMAP Diversity Plus: CASM3C Assay for Macrophage colony-stimulating factor (MCSF) Biomarker Activity (AID 2283044); settings: primary human coronary artery smooth muscle cells; actives raise or lower the signal;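 also: M-CSF protein amount quantified by ELISA after 24 h exposure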
[14] = read-out: Low-density lipoprotein receptor (LDLR), LDLR (gene 3949); test: BSK_CASM3C_LDLR: BioMAP Diversity Plus: CASM3C Assay for Low-density lipoprotein receptor (LDLR) Biomarker Activity (AID 2283045); settings: primary human coronary artery smooth muscle cells; actives raise or lower the signal;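 also: LDLR protein level on the cell surface quantified by ELISA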
[15] = read-out: Monocyte Chemoattractant Protein-1 (MCP1), CCL2 (gene 6347); test: BSK_CASM3C_MCP1: BioMAP Diversity Plus: CASM3C Assay for Monocyte Chemoattractant Protein-1 (MCP1) Biomarker Activity (AID 2283046); settings: primary human coronary artery smooth muscle cells; actives raise or lower the signal;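 also: MCP-1 level quantified by ELISA 24 h after dosing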
[16] = BSK_CASM3C_Proliferation: Cell Proliferation Assessment in the BioMAP Diversity Plus: CASM3C Assay (AID 2283047); settings: primary human coronary artery smooth muscle cells;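 also: sulforhodamine B total protein stain as relative cell number at 560 nm; sub-confluent cells exposed 48 h before staining; fitted both ways against DMSO so gain or loss of cell number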
[17] = read-out: Monokine induced gamma interferon (MIG), CXCL9 (gene 4283); test: BSK_CASM3C_MIG: BioMAP Diversity Plus: CASM3C Assay for Monokine induced gamma interferon (MIG) Biomarker Activity (AID 2283048); settings: primary human coronary artery smooth muscle cells; actives raise or lower the signal
[18] = read-out: serum amyloid A (SAA), SAA1 (gene 6288); test: BSK_CASM3C_SAA: BioMAP Diversity Plus: CASM3C Assay for serum amyloid A (SAA) Biomarker Activity (AID 2283049); settings: primary human coronary artery smooth muscle cells; actives raise or lower the signal;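 also: SAA protein level quantified by ELISA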
[19] = BSK_CASM3C_SRB: Viability Assessment in the BioMAP Diversity Plus: CASM3C Assay (AID 2283050); settings: primary human coronary artery smooth muscle cells
[20] = read-out: Interferon-gamma inducible Protein 10 (IP10), CXCL10 (gene 3627); test: BSK_BE3C_IP10: BioMAP Diversity Plus: BE3C Assay for Interferon-gamma inducible Protein 10 (IP10) Biomarker Activity (AID 2283034); settings: primary human bronchial epithelial cells; actives raise or lower the signal
How it was run: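 IP-10 quantified by ELISA in human primary bronchial epithelial cell cultures at 24 hours post-dosing. Gain or loss of signal fitted relative to DMSO; parallel SRB staining assessed overt cytotoxicity.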

Measured: AC50

O=C(Nc1ccc(Cl)cc1)Nc1ccc(Cl)c(Cl)c1
inactive: [4] | [5] | [7] | [11] | [15] | [17]
active: [1] 2.19 µM | [2] 1.39 µM | [3] 3.48 µM | [6] 1.11 µM | [8] 1.1 µM | [9] 12.7 µM | [10] 1.73 µM | [12] 2.81 µM | [13] 12.3 µM | [14] 7.14 µM | [16] 5 µM | [18] 12.6 µM | [19] 10.6 µM

Cc1ncc(CO)c(CO)c1O
not listed: [20]
inactive: all other assays above

Cc1oc2c(NC(=O)c3c(Cl)cccc3Cl)cccc2c1C(C)(C)O
active: [2] 18.1 µM | [9] 33.2 µM | [10] 15.1 µM | [14] 15.6 µM | [16] 20 µM
not listed: [20]
inactive: all other assays above

NCc1cccc(C2CCN(C(=O)c3ccc(C#Cc4ccccc4F)o3)CC2)c1
active: [2] 6.79 µM | [3] 26.2 µM | [4] 13.7 µM | [5] 13.1 µM | [6] 13.8 µM | [7] 7.93 µM | [8] 11.8 µM | [9] 33.9 µM | [10] 7.07 µM | [11] 34.7 µM | [12] 13.3 µM | [13] 28.4 µM | [14] 35.3 µM | [16] 22.3 µM | [17] 34 µM | [18] 27.7 µM | [19] 16 µM
inactive: [1] | [15]

COc1cccc([C@H](O)C2CCN(CCc3ccc(F)cc3)CC2)c1OC
active: [3] 12.9 µM
not listed: [20]
inactive: all other assays above

NC(=O)c1nc(-c2cccc(-c3cc(F)ccc3OCC(F)(F)C(F)(F)F)c2)n[nH]1
inactive: [1] | [9] | [11] | [13] | [14] | [15] | [17] | [18] | [19]
active: [3] 38.2 µM | [20] 35.9 µM | [4] 37.5 µM | [5] 33 µM | [6] 35.1 µM | [7] 37.7 µM | [8] 35.3 µM | [10] 27.5 µM | [12] 28.7 µM | [16] 31.4 µM

CC(C)(C)c1cc(/C=C2\SC(N)=NC2=O)cc(C(C)(C)C)c1O
active: [1] 27.4 µM | [2] 7.46 µM | [3] 26.4 µM | [7] 3.97 µM | [9] 36.2 µM | [12] 20 µM | [13] 33.3 µM | [14] 29.1 µM | [15] 31.1 µM | [16] 29.1 µM | [17] 32 µM | [18] 31.6 µM | [19] 30.7 µM
inactive: [4] | [5] | [6] | [8] | [10] | [11]

CCCCCCCC[Si](OCC)(OCC)OCC
active: [3] 21.6 µM | [16] 35.4 µM
not listed: [20]
inactive: all other assays above

— PubChem BioAssay (EPA / NIEHS)
